An excerpt weighted towards active compounds, which were near 4.1% of everything screened.
Jurkat NFkB inh – lowers PMA/ionomycin-induced NF-kB signal in Jurkat cells | inhibition, % at 4 µM | 330,000 compounds, 0.53% hits | PMA/ionomycin-induced NF-kB luciferase reporter, luminescence; in the data active means inhibition above about 50%
KLF5 inh – suppresses KLF5 promoter-driven expression; 290,000 compounds, 0.23% hits; inhibition, % at 5 µM; DLD-1 KLF5 promoter-luciferase reporter, luminescence;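 active means inhibition above a per-plate limit of that plate's mean compound inhibition plus 3 SD, cut at about 60% in these data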;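 further: 0% = DMSO wells and 100% = LY294002 at 200 µM; higher means less KLF5 promoter-driven luciferase light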
697 NFkB inh – inhibitors of the PMA/ionomycin-induced NF-kB reporter in 697 B cells | 697 B-cell NF-kB luciferase reporter, 16 h | 330,000 compounds, 0.33% hits | AID 435022 | inhibition, % at 4 µM; in the data active means inhibition above about 35%
aSyn 5UTR inh – 5' untranslated region of α-synuclein, MLPCN primary screen; alpha-synuclein 5'UTR reporter, inhibitor activity; inhibition, % (tested at 7.5 µM); 300,000 compounds, 0.82% hits; AID 1813; in the data active means inhibition above about 60%;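 further: H4 neuroglioblastoma cells stably carrying SNCA 5'UTR luciferase fusion; 0% = DMSO wells and 100% = positive control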
Mdm2 MdmX PPI – human Mdm2/MdmX binding inhibition; O15151+Q00987; SaOS-2 split-luciferase Mdm2/MdmX complementation, luminescence; inhibition, % at 8 µM; 330,000 compounds, 3% hits; AID 485346;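 active means inhibition of at least 50% at 8 µM in the primary screen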
Target sequence (O15151 whole entry, looked up): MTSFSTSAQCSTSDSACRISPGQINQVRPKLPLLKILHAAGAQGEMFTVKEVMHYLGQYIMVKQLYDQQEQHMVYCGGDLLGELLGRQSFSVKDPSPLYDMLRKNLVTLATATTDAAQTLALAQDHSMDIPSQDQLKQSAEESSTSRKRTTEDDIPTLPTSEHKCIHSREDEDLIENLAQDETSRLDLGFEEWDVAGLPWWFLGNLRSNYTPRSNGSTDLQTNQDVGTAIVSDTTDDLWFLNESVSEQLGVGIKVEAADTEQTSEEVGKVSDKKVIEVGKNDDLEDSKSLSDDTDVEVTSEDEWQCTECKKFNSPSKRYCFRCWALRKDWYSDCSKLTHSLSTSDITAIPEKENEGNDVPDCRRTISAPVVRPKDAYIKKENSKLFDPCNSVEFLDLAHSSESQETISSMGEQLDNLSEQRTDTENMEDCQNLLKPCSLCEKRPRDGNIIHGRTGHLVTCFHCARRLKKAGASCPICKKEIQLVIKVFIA
Target sequence (Q00987 whole entry, looked up): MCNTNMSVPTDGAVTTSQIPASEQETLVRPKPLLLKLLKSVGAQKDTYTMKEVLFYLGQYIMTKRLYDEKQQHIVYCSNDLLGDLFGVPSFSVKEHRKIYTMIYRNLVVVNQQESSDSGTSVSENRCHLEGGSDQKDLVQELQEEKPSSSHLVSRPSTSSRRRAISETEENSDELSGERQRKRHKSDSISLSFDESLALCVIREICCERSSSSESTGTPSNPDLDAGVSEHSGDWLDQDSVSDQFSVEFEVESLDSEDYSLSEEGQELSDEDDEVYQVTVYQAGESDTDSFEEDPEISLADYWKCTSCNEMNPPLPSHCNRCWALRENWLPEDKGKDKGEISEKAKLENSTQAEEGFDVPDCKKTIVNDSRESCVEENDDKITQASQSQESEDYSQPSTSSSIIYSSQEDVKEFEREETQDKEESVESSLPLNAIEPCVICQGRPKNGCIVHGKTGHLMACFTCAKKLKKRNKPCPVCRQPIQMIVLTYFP
Gli-Sufu block – blocks Gli-Sufu signaling in a luciferase reporter. inhibition, % at 5 µM. AID 588413. 340,000 compounds, 0.74% hits. Sufu-KO-LIGHT fibroblasts, Gli luciferase reporter luminescence;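 active means inhibition above about 55%, limit read from the data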;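 further: 0% = DMSO-treated cells and 100% = wells with medium but no cells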
Gli-Sufu confirm – Gli-SUFU antagonism confirmation, single concentration; shares compounds with Gli-Sufu block; Sufu-KO-LIGHT cells, Gli luciferase reporter, luminescence; inhibition, % at 5 µM; 2,500 compounds, 40% hits; AID 602428;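 active means mean inhibition at 5 µM reaching about 45%, limit read from the data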;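 further: plate controls were DMSO-treated cells for no effect and wells lacking cells for full effect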
SufuKO cytotox – counter-screen for Gli-SUFU antagonists: cytotoxicity | cytotoxicity, % at 5 µM | shares compounds with Gli-Sufu block | Sufu-KO-LIGHT cells cytotoxicity, ATP luminescence | 2,500 compounds, 32% hits | AID 651994;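 active means mean cytotoxicity at 5 µM above about 25%, limit read from the data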;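 further: cells exposed to compound overnight for roughly 16 to 18 hours; plate controls were DMSO wells with cells for no effect and medium without cells for full effect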
Wnt3a cs – counter-screen for Gli-SUFU antagonists: Wnt3a reporter inhibition. shares compounds with Gli-Sufu block. Wnt-LIGHT cells, Wnt3a-driven luciferase reporter, luminescence. inhibition, % at 6.25 µM. 2,500 compounds, 20% hits. AID 651995;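 active means mean inhibition above about 25%, limit read from the data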
* hit, by the source's call; / = no result given.

SMILES | Jurkat NFkB inh | KLF5 inh | 697 NFkB inh | aSyn 5UTR inh | Mdm2 MdmX PPI | Gli-Sufu block | Gli-Sufu confirm | SufuKO cytotox | Wnt3a cs
Nc1nc(=O)n(C2CC(O)C(CO)O2)cc1F (centres undefined) | / | / | / | / | / | 65.7* | 46.5* | 17.0 | 45.2*
CNc1ccccc1C(C)(C)c1cc(-c2cccc(Br)c2)no1 | 31.1 | 6.7 | -33.8 | 27.4 | 20.4 | 70.7* | 75.0* | 17.1 | 25.7*
COc1ccc(CCNC(=S)NC(=O)c2ccccc2)cc1OC | 2.7 | -21.4 | -18.9 | 14.6 | 5.5 | 6.3 | / | / | /
CCN1CCCC1CNc1ncnc2c1[nH]c1ccc(Cl)cc12 (centres undefined) | -26.6 | -9.6 | -28.4 | -40.7 | 8.5 | 51.5 | 40.3 | 13.1 | -95.1
Cc1ccc(NC(=O)Nn2cnnc2)c(C)c1 | 14.8 | -27.5 | 11.6 | -13.2 | 29.8 | 55.1* | 31.1 | 8.0 | 9.6
COc1ccccc1NC(=O)C[n+]1ccccc1C | -12.6 | -21.1 | 8.7 | 0.4 | 11.3 | -6.8 | / | / | /
COCC(=O)N1CCCC(C(=O)c2ccc(-c3ccccc3)c(F)c2)C1 (centres undefined) | -13.2 | -8.7 | -7.6 | -10.9 | 12.7 | -25.0 | / | / | /
CCC(C)[C@H](NC(=O)c1cn(CC)c2cc3c(cc2c1=O)OCO3)C(=O)NCCCn1ccnc1 (some centres undefined) | 0.8 | -5.1 | -8.3 | 16.2 | -7.5 | 53.1 | 4.7 | -9.4 | 18.1
O=C(Nc1ccc(Cl)cc1)Nc1nnc(SCc2ccccc2)s1 | -26.4 | -6.0 | -24.9 | -54.8 | -13.0 | -18.6 | / | / | /
CCOC(=O)C1=C(COC(=O)C2(C)CC2(Cl)Cl)NC(=O)NC1c1ccccc1 (centres undefined) | 0.3 | 5.8 | -8.1 | 10.4 | 11.6 | -7.7 | / | / | /
Cc1nc2cc(NCc3ccc(Cl)cc3)ccc2n1C | -133.4 | -90.5 | -202.0 | -66.8 | -137.9 | -29.5 | / | / | /
COC(=O)C1=C(C)NC2=C(C(=O)CCC2)C1c1ccc(-c2ccsc2C(=O)OC)o1 (centres undefined) | 14.1 | -24.2 | 7.4 | 14.2 | 30.0 | 8.2 | / | / | /
COc1ccc(OC)c(C2CC(=O)c3c([nH]c(C(=O)OCC4CCCO4)c3C)C2)c1 (centres undefined) | 0.3 | -33.9 | 7.9 | -24.3 | 31.1 | 11.7 | / | / | /
CCOC(=O)CCC(=O)Nc1ccc([N+](=O)[O-])cc1C | -3.6 | 2.0 | 14.0 | 8.1 | 9.8 | -7.1 | / | / | /
OCCN1CCN(Cc2cc(Cl)c3cccnc3c2O)CC1 | -2.5 | -15.3 | -11.0 | 20.5 | 44.3 | -2.7 | / | / | /
CCOC(=O)C1CCCN(C(=O)CCn2nc(-c3ccccc3)ccc2=O)C1 (centres undefined) | -3.9 | 8.6 | -3.4 | 2.4 | 10.4 | 56.3* | 26.0 | 14.8 | -7.2
C=C(C)CSc1nnc([C@@H](NC(=O)OC(C)(C)C)C(C)CC)o1 (some centres undefined) | -0.1 | -16.5 | -32.4 | 3.2 | 4.1 | 93.8* | 20.0 | 12.7 | -30.8
Cc1ccc(-n2c(-c3ccccc3)c[n+]3c2CCC3)cc1 | 34.7 | -2.3 | 23.0 | -31.8 | -7.0 | 81.8* | 84.3* | 23.8 | 40.1*
Cc1nc2ccccc2cc1OCc1ccc(Cl)cc1 | 23.8 | -3.1 | -17.5 | -72.1 | -8.7 | 53.4 | 50.1* | 36.9* | 4.0
Clc1ccc(Nc2ncnc3c2cnn3-c2ccccc2)cc1 | -62.9 | -15.8 | -67.0 | -119.0 | -93.1 | -40.9 | / | / | /
S=c1[nH]nc(CSCCOc2ccc(Cl)cc2Cl)o1 | -15.7 | -42.0 | -48.9 | -2.3 | -18.4 | 55.0 | 14.8 | 6.7 | -27.6
CC(=O)c1c(C)c(C)c2n1CCn1c(C)ccc1-2 | -7.1 | -14.7 | -2.6 | -25.9 | 23.2 | -4.1 | / | / | /
COc1cccc(Cn2c(NCc3ccco3)nc3c2c(=O)n(C)c(=O)n3C)c1 | 17.2 | 7.9 | -14.8 | -17.3 | 12.2 | 80.9* | 79.7* | 40.6* | 39.4*
CCc1ccc(CNC(=O)CCCC(=O)n2nc(C)c3ccccc32)cc1 | -1.6 | -20.6 | -18.5 | -2.6 | 14.8 | 56.9* | 17.3 | 22.9 | 3.7
CCOc1cccc(/C=C(/C#N)c2nc3ccccc3[nH]2)c1OCC(=O)O | -12.2 | -39.3 | -18.4 | -20.6 | -2.5 | -4.3 | / | / | /
